Assay outcomes as filed in PubChem BioAssay.
A selection: hits, their analogues and other compounds. The true share with any hit is near 9.3%.
NPC1 promoter act: NPC1 promoter activation. Huh7 NPC1 promoter luciferase reporter, 24 h. Potency, µM (series often up to 9.22 µM), most hits filed as activators. 320,000 compounds, 2.4% hits. AID 485313; note: nearly all actives have a fitted effect of over 60% in size
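In 1536-well qHTS, Huh7 cells harboring an NPC1 promoter–luciferase construct received compound for 24 h; activation was quantified by luminescence following luciferase reagent addition.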
Rab9 prom act: activates the Rab9 promoter; Huh7 Rab9 promoter-luciferase reporter, luminescence, 24 h; Potency, µM (series often up to 9.22 µM), actives largely listed as activators; 320,000 compounds, 2.8% hits; AID 485297; note: nearly all actives have a fitted effect of over 60% in size
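Using Huh7 cells stably transfected with Rab9 promoter–luciferase, compounds were incubated 24 h at 37 °C, 5% CO2; luciferase luminescence was read 10 min after reagent addition.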
FLuc counter: counter-screen for miR-21 project: firefly luciferase inhibitors or activators; P08659; purified FLuc, Km substrates, luminescence inhibition; Potency, µM (top dose mostly 57.5 µM), hits mostly inhibitors; 360,000 compounds, 6.9% hits; AID 588342; note: nearly all actives have a fitted effect of over 55% in size
Target sequence (P08659 whole entry, looked up): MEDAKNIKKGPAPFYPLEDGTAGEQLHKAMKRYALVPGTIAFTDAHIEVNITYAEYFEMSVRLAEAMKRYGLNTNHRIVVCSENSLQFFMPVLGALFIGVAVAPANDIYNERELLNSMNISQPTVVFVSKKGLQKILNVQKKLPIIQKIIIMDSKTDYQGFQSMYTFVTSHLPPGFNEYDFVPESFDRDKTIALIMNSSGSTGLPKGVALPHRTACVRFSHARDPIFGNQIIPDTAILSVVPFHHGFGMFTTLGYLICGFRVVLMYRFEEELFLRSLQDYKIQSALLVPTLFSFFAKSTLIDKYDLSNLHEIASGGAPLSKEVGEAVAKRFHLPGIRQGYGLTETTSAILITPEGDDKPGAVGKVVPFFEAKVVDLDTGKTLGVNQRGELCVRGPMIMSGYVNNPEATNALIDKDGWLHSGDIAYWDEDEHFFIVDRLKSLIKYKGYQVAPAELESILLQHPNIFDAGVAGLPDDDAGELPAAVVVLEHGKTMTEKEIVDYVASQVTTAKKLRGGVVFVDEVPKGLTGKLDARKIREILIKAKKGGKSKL
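Purified P. pyralis luciferase, 10 nM final, with Km-level 10 uM D-luciferin and 10 uM ATP in 50 mM Tris acetate pH 7.5, 10 mM Mg acetate, 0.01% Tween-20, 0.05% BSA; 6-point qHTS titration about 60 µM downward; luminescence read.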
ELG1 repair inh: inhibitors of ELG1-dependent DNA repair in HEK293T cells; HEK293T ELG1-luciferase reporter, luminescence, 16 h; DNA damage induced by 5-fluorouridine; Potency, µM (titrated, usually from 46.1 µM), actives largely listed as inhibitors; 330,000 compounds, 2.3% hits; AID 504467; note: nearly all actives have a fitted effect of over 55% in size
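Step one: seed 2,000 cells per well. Step two: pin-transfer compound or DMSO alongside 5-fluorouridine. Step three: incubate 16 hr, 37 °C, 5% CO2. Step four: add ONE-Glo, wait 30 min, read luminescence.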
ELG1 genotox: inducers of genotoxicity in HEK293T ELG1-luciferase cells; Potency, µM (titrated, usually from 46 µM), most hits filed as activators; 330,000 compounds, 1.3% hits; HEK293T ELG1-luciferase reporter, luminescence, 16 h; AID 504466; note: nearly all actives have a fitted effect of over 60% in size
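Genotoxic stress is detected as increased luminescence from luciferase-tagged ELG1 in HEK293T cells, measured with ONE-Glo after a 16 hr treatment at 37 °C.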
SMN2 splice up: enhancers of SMN2 splice variant expression | AID 1458 | HEK293 SMN2-luciferase splicing reporter, luminescence, 30-36 h | Potency, µM (doses to about 46.1 µM), actives largely listed as activators | 210,000 compounds, 2.8% hits; note: nearly all actives have a fitted effect of over 55% in size
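HEK293 cells carry an SMN2 […]–luciferase reporter in which exon 7 inclusion puts luciferase in frame. Cells were plated 10-12 h before compound addition, then incubated 30-36 h at 37C. ONE-Glo luminescence was read; sodium butyrate at 4.5 mM final served as control.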
Large screens that a line does not name were inactive. Calls come from the whole dose curve; as a rule, active = well fitted curve in the direction sought with a large enough effect; inconclusive = small, poorly fitted or top-dose-only effect, or another doubt; inactive = no such curve, though single readings can be large; an effect the other way counts as inactive or inconclusive.

CCOC(=O)N1CCN(C(=O)CSCc2ccccc2)CC1	NPC1 promoter act inconclusive, Rab9 prom act inconclusive, FLuc counter inconclusive, ELG1 repair inh inconclusive, SMN2 splice up 11µM
COc1ccccc1N1CCN(C(=O)CSc2nc3ccccc3[nH]2)CC1	ELG1 repair inh inconclusive
N#C/C(=C\c1ccc(-c2ccccc2Cl)o1)C(=O)Nc1nc2ccccc2s1	FLuc counter inconclusive, ELG1 repair inh inconclusive
COCCNC(=O)COc1ccc(Br)cc1Cl	FLuc counter inconclusive, ELG1 repair inh inconclusive, ELG1 genotox inconclusive
CCOC(=O)c1c(CNc2ccncc2)n(C)c2cc(Br)c(O)cc12	none
O=C(Nc1nc2c(s1)CCCC2)c1ccc(Br)o1	NPC1 promoter act 2.2µM, Rab9 prom act 1.3µM, FLuc counter 1.5µM, ELG1 repair inh inconclusive, ELG1 genotox 12µM, SMN2 splice up 11µM
Nc1nonc1-c1nc2ccccc2n1CC(=O)N1CCN(c2ccc(F)cc2)CC1	none
Cc1cccnc1Nc1nc(-c2ccc(O)c(O)c2)cs1	Rab9 prom act inconclusive, FLuc counter 17µM, ELG1 repair inh inconclusive, ELG1 genotox 5.2µM
COc1ccc(N2CCN(C(=O)C3CCCN(S(=O)(=O)c4ccc(C)cc4)C3)CC2)cc1 (stereo unspecified)	ELG1 repair inh 21µM (no result: SMN2 splice up)
CCN1C(=O)[C@H]2[C@@H](c3ccc(SC4CCCCC4)cc3)N[C@@](CC(C)C)(C(=O)OC)[C@H]2C1=O	none (no result: SMN2 splice up)
COc1ccc(/C=N/NC(=O)CCn2nnc3ccccc32)cc1	FLuc counter 13µM (no result: SMN2 splice up)
O=S(=O)(NCc1cccnc1)c1ccc2ccccc2c1	none (no result: SMN2 splice up)
COc1ccc(CN2CCN(C(=O)c3ccc(-c4ccccc4)cc3)CC2)c(OC)c1OC	none
COc1ccc2c(c1)c1c(c(=O)n(-c3ccccc3C)c(=O)n1Cc1ccccc1C)n2C	none (no result: NPC1 promoter act, Rab9 prom act, ELG1 repair inh, ELG1 genotox, SMN2 splice up)
Cc1cc(C)c(C#N)c(SCc2nc3ccccc3[nH]2)n1	Rab9 prom act inconclusive, FLuc counter inconclusive, ELG1 repair inh inconclusive, ELG1 genotox 23.1µM, SMN2 splice up 10µM
Clc1ccc(/C=C/c2nc3ccccc3[nH]2)c(Cl)c1	NPC1 promoter act 0.71µM, Rab9 prom act 0.4µM, FLuc counter 0.067µM, ELG1 repair inh inconclusive, ELG1 genotox inconclusive, SMN2 splice up 0.56µM
Nc1cnn([C@@H]2O[C@H](CO)[C@@H](O)[C@H]2O)c(=O)n1	SMN2 splice up 22.4µM (no result: NPC1 promoter act, Rab9 prom act, FLuc counter, ELG1 repair inh, ELG1 genotox)
COc1cccc(Nc2nnc(SCC(=O)Nc3sccc3C(N)=O)s2)c1	FLuc counter 11µM, ELG1 repair inh 15µM
COc1cccc(/C=C/C(=O)Nc2ccc3nc4n(c(=O)c3c2)CCCC4)c1OC	FLuc counter 12µM, ELG1 repair inh inconclusive (no result: SMN2 splice up)
CN1CCc2c(sc3c2C(=O)NC(c2ccccc2)N3)C1 (stereo unspecified)	FLuc counter inconclusive, ELG1 repair inh inconclusive
Cc1ccccc1Nc1nc(N)nc(CSc2nnc(C)n2C)n1	none
Cc1ccc(C(=O)Nc2cc(C(C)C)c(O)c(C(C)C)c2)cc1	FLuc counter 23.9µM, ELG1 repair inh inconclusive
CN(C)c1ccc(C2CC(c3ccccc3)=Nc3nc(-c4ccccc4)cn32)cc1 (stereo unspecified)	FLuc counter 13µM, ELG1 repair inh inconclusive
NS(=O)(=O)c1cccc(NC(=O)COC(=O)CNC(=O)c2ccc(-c3ccccc3)cc2)c1	FLuc counter 6.7µM (no result: SMN2 splice up)
O=C(NCCCn1ccnc1)c1nc(Cn2cc([N+](=O)[O-])cn2)no1	none (no result: SMN2 splice up)
N#C/C(=C\c1ccco1)c1nc2ccccc2s1	Rab9 prom act inconclusive, FLuc counter 1.7µM, ELG1 repair inh inconclusive, ELG1 genotox 7.3µM, SMN2 splice up 11µM
Cc1ccc(C(=O)Nc2ccc3c(c2)C(=O)N(CC2CCCO2)C3=O)cc1 (stereo unspecified)	FLuc counter 4.78µM, ELG1 repair inh inconclusive (no result: SMN2 splice up)
Cc1cc(OCC(=O)N2CCOCC2)ccc1NC(=O)c1ccccc1C	FLuc counter 7.6µM, ELG1 repair inh inconclusive, ELG1 genotox inconclusive (no result: Rab9 prom act, SMN2 splice up)
Cc1ccc(NC(=O)CCNS(=O)(=O)c2cccc3nonc23)cc1Cl	none
